Measured values: PubChem BioAssay
Calls of active or inactive are those of the source.

What follows are compounds tested on XIP peptide (Xip251-270) binding (assay: small-molecule binders of XIP peptide, primary screen, biochemical, small-molecule microarray, fluorescence 635/667 nm, 0.1 µg/mL protein (AID 1182)). Conditions: fluorescent protein binding, 635 nm, higher = more signal, called active from +8 up or from −8 down.
With `[N-]=[N+]=NCc1ccccc1[C@H]1OC(c2ccc(OCCCO)cc2)=N[C@@]1(Cc1ccccc1N=[N+]=[N-])C(=O)N1CCCCC1` the composite z-score was 0.538 (inactive).
With `O=C1c2ccccc2C(=O)C2CC([C@H]3Oc4ccccc4S(=O)(=O)N4CCC[C@@H]34)=CCC12` (stereo not given in full) the composite z-score was -0.26 (inactive).
In the case of `C[C@H]1ON(c2ccccc2)[C@@H](c2ccccc2)[C@@H]1C(=O)N1C(=O)OC[C@@H]1c1ccccc1`, the composite z-score is reported as -0.222 (inactive).
With `CN(C)C(=O)[C@@]1(CCC(=O)OC(C)(C)C)COC(c2ccc(OCCCO)cc2)=N1` the composite z-score was 0.9 (inactive).
In the case of `Cc1ccc(S[C@]2(C(=O)O)CC(=O)N(C3CCCCC3)[C@@H]2c2ccc(CO)cc2)cc1`, the composite z-score is reported as 1.15 (inactive).
In the case of `CC(C)CCC[C@@H](C)[C@H]1CC[C@@]2(C)C3=C(CC[C@]12C)[C@@]1(C)CC[C@H](OC(=O)c2ccc(N)cc2)C(C)(C)C1CC3` (stereo not given in full), the composite z-score is reported as 0.141 (inactive).
In the case of `C=CC[C@@]1(C(=O)NCCN2CCOCC2)N=C(c2ccc(OCCCO)cc2)O[C@@H]1c1ccccc1`, the composite z-score is reported as 0.202 (inactive).
For `C=CCC(OC(C)=O)[C@@H]1[C@@H](N(Cc2cccc3ccccc23)C(=O)Cc2ccc(F)cc2)c2cc(OCCCO)ccc2N1C(=O)Cc1ccc(OC)cc1` (stereo not given in full), the composite z-score was -0.51 (inactive).
`COc1ccc(C#Cc2ccc3c(c2)[C@]2(C(=O)N3)[C@H](C(N)=O)[C@H]3C(=O)O[C@H](c4ccccc4)[C@H](c4ccccc4)N3[C@@H]2c2ccc(O)cc2)cc1` was tested, and the composite z-score was 1.13 (inactive).
In the case of `CCOC(=O)C1=CC[C@@H](c2ccc(N(CC)CC)cc2)N(S(=O)(=O)c2ccc(C)cc2)[C@H]1c1ccc([N+](=O)[O-])cc1`, the composite z-score is reported as 0.326 (inactive).
For `COC(=O)[C@@]1(Cc2ccc(F)cc2)[C@H]2c3cc(C(=O)N4CCCC4)n(Cc4ccccc4)c3C[C@H]2CN1C(=O)c1ccccc1`, the composite z-score was 0.0584 (inactive).
In the case of `O=C1O[C@H](c2ccccc2)[C@H](c2ccccc2)N2[C@H]1[C@@H](C(=O)N1CCCCCCC1)[C@]1(C(=O)Nc3ccccc31)[C@H]2c1ccc(O)cc1`, the composite z-score is reported as 4.72 (inactive).
`COc1cc(NN2C(C(O)c3ccc(I)cc3)C=CC3C(=O)N(C)C(=O)C32)cc(OC)c1OC` (stereo not given) was tested, and the composite z-score was 1.42 (inactive).
`C=CCC(OC(C)=O)[C@@H]1[C@@H](N(Cc2ccc(-c3ccccc3)cc2)C(=O)c2cccc3ccccc23)c2cc(OCCCO)ccc2N1C(=O)c1ccc2ccccc2n1` (stereo not given in full) was tested, and the composite z-score was -0.0607 (inactive).
With `COC(=O)c1c(CC[C@@H](CO)NC(=O)N[C@@H](C)Cn2cc(C3(O)CCCC3)nn2)oc(C(C)=O)c1C(=O)OC` the composite z-score was -0.0616 (inactive).
In the case of `COC(=O)C(CC#Cc1ccc2c(c1)[C@]1(C(=O)N2)[C@H](c2ccc(O)cc2)N2[C@H](c3ccccc3)[C@H](c3ccccc3)OC(=O)[C@H]2[C@@H]1C(N)=O)C(=O)OC`, the composite z-score is reported as -0.609 (inactive).
In the case of `COC(=O)[C@@]1(Cc2ccc(F)cc2)[C@H]2c3cc(C(=O)N(C)C)n(Cc4ccc(C)c(F)c4F)c3C[C@H]2CN1C(=O)c1ccccc1`, the composite z-score is reported as 0.365 (inactive).
In the case of `COc1ccc(C#Cc2ccc3c(c2)[C@]2(C(=O)N3)[C@H](c3ccc(OCCO)cc3)N3[C@H](c4ccccc4)[C@H](c4ccccc4)OC(=O)[C@H]3[C@@H]2C(=O)N2CCN(c3ncccn3)CC2)cc1`, the composite z-score is reported as -0.138 (inactive).
`COC(=O)[C@@]1(Cc2ccccc2)[C@H]2c3cc(C(=O)N(C)C)n(Cc4ccccn4)c3C[C@H]2CN1C(=O)c1ccccc1` was tested, and the composite z-score was 1.08 (inactive).
`C/C=C/[C@@H](CCn1cc([C@H](O)c2ccccc2)nn1)[Si](C)(C)c1ccc(OC)cc1` was tested, and the composite z-score was 0.895 (inactive).
For `N#Cc1ccc(NN2C(C(O)c3ccco3)C=CC3C(=O)N(c4ccccc4)C(=O)C32)cc1` (stereo not given), the composite z-score was -0.323 (inactive).
In the case of `C#CCOC(=O)N[C@H](C=CCCCC)c1ccccc1`, the composite z-score is reported as 0.0811 (inactive).
`[N-]=[N+]=Nc1ccccc1[C@@H]1OC(c2ccc(OCCCO)cc2)=N[C@]1(CCS(=O)(=O)c1ccccc1)C(=O)NCc1ccccc1` was tested, and the composite z-score was 1.44 (inactive).
For `COc1cc(C(O)C2C=CC3C(=O)NC(=O)C3N2Nc2ccc(Cl)cc2Cl)cc(OC)c1OC` (stereo not given), the composite z-score was 0.587 (inactive).
For `C=CCN1C(=O)[C@@]2(O[C@@H](CCn3cc([C@H](O)c4ccccc4)nn3)[C@H]([Si](C)(C)c3ccc(OC)cc3)[C@H]2C)c2cc(NC(=O)c3ccc(OC)cc3)ccc21`, the composite z-score was 0.593 (inactive).

These compounds were tested on XIP peptide (Xip251-270) (assay: small-molecule binders of XIP peptide, primary screen, biochemical, small-molecule microarray, fluorescence 635/667 nm, 0.5 µg/mL protein (AID 1183)). Conditions: small-molecule microarray binding, fluorescence 635 nm; higher = more signal.
Work on `CC(C)=CCCC(C)=CC(O)C1C=CC2C(=O)N(c3ccccc3)C(=O)C2N1Nc1ccc([N+](=O)[O-])cc1` (stereo not given) yielded a composite z-score of 0.817.
With `COCCCNC(=O)[C@]1(Cc2ccccc2)N=C(c2ccc(OCCCO)cc2)O[C@@H]1c1ccccc1N=[N+]=[N-]` the composite z-score was 0.576.
With `COCCOC(=O)N1C(=O)[C@@]2(c3cc(C#CCC(C(=O)OC)C(=O)OC)ccc31)[C@H](c1ccc(OCCO)cc1)N1[C@H](c3ccccc3)[C@H](c3ccccc3)OC(=O)[C@H]1[C@@H]2C(N)=O` the composite z-score was 0.803.
Work on `CN(C)CCCN1C(=O)[C@@]2(Cc3ccccc31)c1ccccc1C(=O)N(Cc1ccccc1)[C@H]2c1ccc(CO)cc1` yielded a composite z-score of 0.324.
Compound `CN(C)CCCCCCNC(=O)[C@@H]1C[C@@H]2C(=O)NCC(=O)N2[C@@H]1c1ccc(O)cc1` has a composite z-score of 0.935.
`O=[N+]([O-])c1ccc(C[n+]2ccc(-c3ccc(CO)cc3)cc2)o1` was tested, and the composite z-score was 0.905.
Compound `COC(=O)[C@]1(Cc2ccccc2CN=[N+]=[N-])N=C(c2ccc(OCCCO)cc2)O[C@@H]1c1ccccc1` has a composite z-score of 0.534.
With `CCCCCCC#C[Si](O[C@H](c1ccccc1)c1cn(Cc2cccc(Cl)c2)nn1)(C(C)C)C(C)C` the composite z-score was 0.0372.
`CN1C(=O)C2C=CC(C(O)c3ccc(F)cc3)N(N3CCCCC3)C2C1=O` (stereo not given) showed a composite z-score of -0.635.
`COc1ccc([Si](C)(C)[C@H]2[C@H](CC(=O)N3CCC[C@H]3CO)O[C@@]3(C(=O)N(Cc4ccc(N5C(=O)c6cccc7cccc5c67)cc4)c4ccccc43)[C@@H]2C)cc1` showed a composite z-score of 0.803.
Work on `[N-]=[N+]=NCc1ccccc1[C@H]1OC(c2ccc(OCCCO)cc2)=N[C@@]1(Cc1ccccc1N=[N+]=[N-])C(=O)N1CCCCC1` yielded a composite z-score of 0.831.
In the case of `O=C1c2ccccc2C(=O)C2CC([C@H]3Oc4ccccc4S(=O)(=O)N4CCC[C@@H]34)=CCC12` (stereo not given in full), the composite z-score is reported as -0.267.
Work on `C[C@H]1ON(c2ccccc2)[C@@H](c2ccccc2)[C@@H]1C(=O)N1C(=O)OC[C@@H]1c1ccccc1` yielded a composite z-score of 0.195.
Compound `CN(C)C(=O)[C@@]1(CCC(=O)OC(C)(C)C)COC(c2ccc(OCCCO)cc2)=N1` has a composite z-score of 0.846.
`Cc1ccc(S[C@]2(C(=O)O)CC(=O)N(C3CCCCC3)[C@@H]2c2ccc(CO)cc2)cc1` was tested, and the composite z-score was 0.929.
For `CC(C)CCC[C@@H](C)[C@H]1CC[C@@]2(C)C3=C(CC[C@]12C)[C@@]1(C)CC[C@H](OC(=O)c2ccc(N)cc2)C(C)(C)C1CC3` (stereo not given in full), the composite z-score was 0.132.
`C=CC[C@@]1(C(=O)NCCN2CCOCC2)N=C(c2ccc(OCCCO)cc2)O[C@@H]1c1ccccc1` gave a composite z-score of 0.638.
`C=CCC(OC(C)=O)[C@@H]1[C@@H](N(Cc2cccc3ccccc23)C(=O)Cc2ccc(F)cc2)c2cc(OCCCO)ccc2N1C(=O)Cc1ccc(OC)cc1` (stereo not given in full) showed a composite z-score of -0.189.
Work on `COc1ccc(C#Cc2ccc3c(c2)[C@]2(C(=O)N3)[C@H](C(N)=O)[C@H]3C(=O)O[C@H](c4ccccc4)[C@H](c4ccccc4)N3[C@@H]2c2ccc(O)cc2)cc1` yielded a composite z-score of 0.712.
With `CCOC(=O)C1=CC[C@@H](c2ccc(N(CC)CC)cc2)N(S(=O)(=O)c2ccc(C)cc2)[C@H]1c1ccc([N+](=O)[O-])cc1` the composite z-score was 0.357.
With `COC(=O)[C@@]1(Cc2ccc(F)cc2)[C@H]2c3cc(C(=O)N4CCCC4)n(Cc4ccccc4)c3C[C@H]2CN1C(=O)c1ccccc1` the composite z-score was 0.703.
Work on `O=C1O[C@H](c2ccccc2)[C@H](c2ccccc2)N2[C@H]1[C@@H](C(=O)N1CCCCCCC1)[C@]1(C(=O)Nc3ccccc31)[C@H]2c1ccc(O)cc1` yielded a composite z-score of 0.943.
Compound `COc1cc(NN2C(C(O)c3ccc(I)cc3)C=CC3C(=O)N(C)C(=O)C32)cc(OC)c1OC` (stereo not given) has a composite z-score of -0.064.
`C=CCC(OC(C)=O)[C@@H]1[C@@H](N(Cc2ccc(-c3ccccc3)cc2)C(=O)c2cccc3ccccc23)c2cc(OCCCO)ccc2N1C(=O)c1ccc2ccccc2n1` (stereo not given in full) was tested, and the composite z-score was 0.328.
With `COC(=O)c1c(CC[C@@H](CO)NC(=O)N[C@@H](C)Cn2cc(C3(O)CCCC3)nn2)oc(C(C)=O)c1C(=O)OC` the composite z-score was 0.407.
With `COC(=O)C(CC#Cc1ccc2c(c1)[C@]1(C(=O)N2)[C@H](c2ccc(O)cc2)N2[C@H](c3ccccc3)[C@H](c3ccccc3)OC(=O)[C@H]2[C@@H]1C(N)=O)C(=O)OC` the composite z-score was -2.27.
For `COC(=O)[C@@]1(Cc2ccc(F)cc2)[C@H]2c3cc(C(=O)N(C)C)n(Cc4ccc(C)c(F)c4F)c3C[C@H]2CN1C(=O)c1ccccc1`, the composite z-score was -0.0688.
`COc1ccc(C#Cc2ccc3c(c2)[C@]2(C(=O)N3)[C@H](c3ccc(OCCO)cc3)N3[C@H](c4ccccc4)[C@H](c4ccccc4)OC(=O)[C@H]3[C@@H]2C(=O)N2CCN(c3ncccn3)CC2)cc1` showed a composite z-score of 0.0154.
In the case of `COC(=O)[C@@]1(Cc2ccccc2)[C@H]2c3cc(C(=O)N(C)C)n(Cc4ccccn4)c3C[C@H]2CN1C(=O)c1ccccc1`, the composite z-score is reported as 0.595.
`C/C=C/[C@@H](CCn1cc([C@H](O)c2ccccc2)nn1)[Si](C)(C)c1ccc(OC)cc1` was tested, and the composite z-score was 0.778.
Work on `N#Cc1ccc(NN2C(C(O)c3ccco3)C=CC3C(=O)N(c4ccccc4)C(=O)C32)cc1` (stereo not given) yielded a composite z-score of 0.347.
`C#CCOC(=O)N[C@H](C=CCCCC)c1ccccc1` gave a composite z-score of -0.632.
`[N-]=[N+]=Nc1ccccc1[C@@H]1OC(c2ccc(OCCCO)cc2)=N[C@]1(CCS(=O)(=O)c1ccccc1)C(=O)NCc1ccccc1` was tested, and the composite z-score was 0.629.
For `COc1cc(C(O)C2C=CC3C(=O)NC(=O)C3N2Nc2ccc(Cl)cc2Cl)cc(OC)c1OC` (stereo not given), the composite z-score was 0.619.
`C=CCN1C(=O)[C@@]2(O[C@@H](CCn3cc([C@H](O)c4ccccc4)nn3)[C@H]([Si](C)(C)c3ccc(OC)cc3)[C@H]2C)c2cc(NC(=O)c3ccc(OC)cc3)ccc21` showed a composite z-score of 0.189.
